{
  "source": "PubChem BioAssay AID2284375",
  "about": "(EPA ToxCast)",
  "note": "Results filed as inconclusive are left out. The source made the active and inactive calls. How the source made its calls: active means hit-call score of the fitted dose curve at least 0.9, where 1 is the maximum; inconclusive means response in the unintended direction; inactive means score below 0.9.",
  "data": [
    {"biological_target": "Estrogen receptor (Homo sapiens) (UniProt P03372)", "sequence (P03372 whole entry, looked up)": "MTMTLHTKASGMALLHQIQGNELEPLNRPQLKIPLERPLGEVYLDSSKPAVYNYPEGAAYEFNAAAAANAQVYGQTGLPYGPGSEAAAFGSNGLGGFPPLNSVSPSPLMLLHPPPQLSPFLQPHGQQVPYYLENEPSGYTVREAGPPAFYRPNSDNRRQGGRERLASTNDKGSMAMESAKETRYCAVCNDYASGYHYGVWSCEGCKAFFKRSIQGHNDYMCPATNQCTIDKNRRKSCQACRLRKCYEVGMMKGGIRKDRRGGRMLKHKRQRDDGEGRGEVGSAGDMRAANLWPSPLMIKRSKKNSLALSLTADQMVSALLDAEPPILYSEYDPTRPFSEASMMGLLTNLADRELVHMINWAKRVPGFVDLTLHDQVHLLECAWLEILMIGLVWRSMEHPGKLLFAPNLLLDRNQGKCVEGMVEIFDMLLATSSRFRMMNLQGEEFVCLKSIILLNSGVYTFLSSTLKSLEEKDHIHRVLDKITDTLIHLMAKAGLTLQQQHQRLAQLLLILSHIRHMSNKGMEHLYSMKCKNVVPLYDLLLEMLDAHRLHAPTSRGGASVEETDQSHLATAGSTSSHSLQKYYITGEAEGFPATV", "assay": "ERF_US_NR_hESR1: Eurofins (ERF) Nuclear Receptor (NR) Cell Based Protein-Protein Interaction LeadHunter Assay for human Estrogen Receptor alpha (ERa) Agonism", "protocol": "ERF_US_NR_hESR1 is a cell-based, single-readout assay that uses extracted gene-proteins in a cell-line assay. Measurements were taken 5 hours after chemical dosing in a 384-well plate. See ERalpha Human Estrogen NHR Cell Based Agonist Protein-Protein Interaction Assay, DiscoverX.ERF_US_NR_hESR1 is an assay component calculated from the ERF_US_NR_hESR1 assay. It is designed to […].Data from the assay component ERF_US_NR_hESR1 was analyzed at the assay endpoint, ERF_US_NR_hESR1, in the positive analysis fitting direction relative to DMSO as the negative control and baseline of activity. Using a type of binding reporter, gain-of-signal activity can be used to understand changes in binding as they relate to gene ESR1. To generalize the intended target to other relatable targets, this assay endpoint is annotated to the nuclear receptor intended target family, where the subfamily is steroid.\nCells were seeded in a total volume of 20 uL into white walled, 384-well microplates and incubated at 37C overnight prior to testing. Briefly, intermediate dilution of sample stocks was performed to generate 5X sample in assay buffer. 5 uL of 5X sample was added to cells and incubated at37C for 300 minutes. Final assay vehicle concentration was 1%. The results are expressed as a percent efficacy of the control ligand.", "values": [
      {"smiles": "OCC(F)(F)OC(F)(F)C(F)(F)OC(F)(F)C(F)(F)OC(F)(F)CO", "outcome": "inactive"},
      {"smiles": "NS(=O)(=O)C(F)(F)C(F)(F)C(F)(F)C(F)(F)C(F)(F)C(F)(F)C(F)(F)C(F)(F)F", "outcome": "inactive"},
      {"smiles": "OCC(F)(F)OC(F)(F)C(F)(F)OC(F)(F)C(F)(F)OC(F)(F)F", "AC50": "19.5 µM (active)"}
    ]}
  ]
}
